RE007 growth inh – qHTS Assay for Inhibitors of the HIV-1 protein Vpr; Potency, µM (top dose mostly 92.2 µM), inactives show at the highest dose activity change, negative = less growth, usual class: inhibitors; 360,000 tested, 0.21% active; S. pombe RE007 Vpr strain, BacTiter-Glo ATP luminescence, 24 h; AID 651644, 2012; active means well fitted falling curve with a large enough effect; inconclusive means small, poorly fitted or top-dose-only effect; inactive means no such curve, though single readings can be large or run the other way; further: nearly all actives have a fitted effect of over 50% in size
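Fission yeast strain RE007, carrying one chromosomally integrated HIV-1 vpr copy, was seeded at OD 0.01 in PMG+AL medium with 23 nL pinned compound. After 24 h at 30 °C and 99% humidity, viability was read by BacTiter-Glo luminescence.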
LASV entry inh – qHTS for Inhibitors of binding or entry into cells for Lassa Virus; Lassa virus pseudotype entry inhibition, cell reporter; Potency, µM (series often up to 37.9 µM), without a hit: at the highest dose activity change, negative = inhibition, hits mostly inhibitors; 300,000 tested, 1.2% active; AID 540256, 2011; calls by dose curve; tested in HEK293 cells; further: nearly all actives have a fitted effect of over 50% in size
FMDV inh – High Throughput Screening for Foot and Mouth Disease Virus Antivirals | FMDV antiviral cell-based qHTS | Potency, µM (highest dose often 57.9 µM), for the others: top-dose activity change, negative = inhibition, actives largely listed as inhibitors | 410,000 tested, 1.2% active | AID 1159524, 2015; calls by dose curve; tested in HEK293T cells; further: read-out not given here; nearly all actives have a fitted effect of over 45% in size
Marburg entry inh – qHTS for inhibitors of binding or entry into cells for Marburg Virus; Marburg virus pseudotyped entry inhibition, cell reporter; Potency, µM (top dose mostly 37.8 µM), without a hit: at the highest dose activity change, negative = inhibition, usual class: inhibitors; 300,000 tested, 1.8% active; calls by dose curve; tested in HEK293 cells
HCV inhibitor – qHTS Assay for Inhibitors of Hepatitis C Virus (HCV) | Huh7.5.1 HCVcc-Cre infection, luciferase reporter, 44 h | Potency, µM (doses to about 41.8 µM), for inactives: top-dose activity change, negative = inhibition, actives largely listed as inhibitors | 340,000 tested, 3.4% active
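1,000 cells/well; 4 h culture; + compound; + HCVcc-Cre (~0.5 moi); 44 h; luciferase substrate, RT 15 min; read 15 sec.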
Sm TGR inh – qHTS Assay for the Inhibitors of Schistosoma Mansoni Peroxiredoxins | Schistosoma mansoni thioredoxin glutathione reductase (TGR), Q962Y6 | purified TGR, DTNB reduction, TNB absorbance 405 nm | Potency, µM (doses to about 114 µM), for the others: at the top dose activity change, negative = inhibition, most hits filed as inhibitors | 360,000 tested, 3% active | AID 485364, 2010; further: nearly all actives have a fitted effect of over 60% in size
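Kinetic colorimetric format: TGR-catalysed, NADPH-driven DTNB reduction monitored via TNB absorbance. Enzyme dispensed at 20 nM; compound exposure 15 min at room temperature before reaction start.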
* = called active by the depositor; ? = inconclusive; . = not tested or not shown; ! = not confirmed by another sample; [ ] = dose if it differs, or a comment. Shown are actives, neighbours in structure and some others; about 7.2% of the full set was active somewhere. Unless noted, the call rests on the fitted dose curve; in most records, active means well fitted curve in the direction sought with a large enough effect; inconclusive means small, poorly fitted or top-dose-only effect, or another doubt; inactive means no such curve, though single readings can be large; an effect the other way counts as inactive or inconclusive. On the % scale 0 is the no-effect control and ±100 the full control effect; potency means the concentration at half of the fitted maximal effect.

SMILES	RE007 growth inh	LASV entry inh	FMDV inh	Marburg entry inh	HCV inhibitor	Sm TGR inh
CC(=O)Nc1ccc(S(=O)(=O)NC2CCSc3ccccc32)cc1 (centres undefined)	12%	?	6%	10µM*	-6%	1%
COc1ccc(CSc2nc3ccccc3[nH]2)cc1	32µM*	?	-51%	?	?	19%
CCN(c1ccccc1)S(=O)(=O)c1cc(C(=O)Nc2cccc(Cl)c2)ccc1F	-4%	13µM*	20µM*	?	?	-10%
COC(=O)c1cc(C(=O)N2CCN(c3cccc(C)c3C)CC2)cc([N+](=O)[O-])c1	3%	-23%	-29%	4.5µM*	?	15%
Cc1ccc(/C=N/n2c(COc3ccccc3)n[nH]c2=S)cc1	7%	.	-10%	.	?	5%
CN1C(=O)C2(c3ccccc31)N(C)CC(c1ccccc1)C21SC(=S)N(Cc2ccco2)C1=O (centres undefined)	0%	?	-5%	?	10µM*	-8%
Cc1c(C(=O)OCC(=O)c2c(N)n(CC(C)C)c(=O)n(C)c2=O)oc2ccccc12	8%	-23%	?	10µM*	?	-10%
O=S(=O)(c1ccccc1)c1nc(-c2ccco2)oc1NCc1ccco1	14%	19%	-10%	?	-8%	35µM*
Cn1c(=S)c2[nH]c(SCCN3CCCC3)nc2n(C)c1=O	.	.	0%	.	-16%	40µM*
O=C(Nc1ccc(Cl)c(-c2nc3cc(Cl)ccc3o2)c1)c1cc([N+](=O)[O-])ccc1N1CCOCC1	.	9%[46.1 µM]	-1%	6%[46.1 µM]	.	-6%
COc1ccc(N2CCN(C(=O)/C=C/c3ccco3)CC2)cc1	-4%	14%[46.1 µM]	-8%	-3%[46.1 µM]	-4%	18µM*
CC1(C)c2ccccc2C(=O)c2ccccc21	18%	?	0%	-6%	0%	.
COc1ccc(S(=O)(=O)NCC(c2ccc3c(c2)OCO3)N2CCN(C)CC2)cc1OC (centres undefined)	-18%	3%	-4%	2%	-7%	-29%
C1=C(CCNc2ncnc3c2[nH]c2ccccc23)CCCC1	4%	?	-1%	?	1.1µM*	2%
c1ccc(Nc2ncnc3ccc(-c4cccnc4)cc23)cc1	.	.	0%	.	.	.
CCOC(=O)C1CCCN(c2c(N3CCOCC3)c(=O)c2=O)C1 (centres undefined)	0%	.	-12%	.	13%	3%
CCOc1ccc2nc(N/C(N)=N/C(=S)Nc3ccc(C)c(C)c3)nc(C)c2c1	-14%	-1%	-29%	9%	-19%	2%
Cc1ccc(C(=O)/C=C/C(=O)O)cc1	-18%	.	?	.	-9%	2.5µM*
Cc1ccc(NC(=O)CN2C(=O)C(C)(C)c3ccccc32)cc1	.	-5%[46.1 µM]	-11%	.	.	-7%
COc1ccc(C(=O)Nc2ccc(Nc3ccccc3)cc2)cc1[N+](=O)[O-]	-23%	.	35µM*	.	11µM*	-19%
Cc1cc(Nc2ccccc2Cl)n2nc(-c3ccco3)nc2n1	.	1%[46.1 µM]	-23%	.	.	?
CN(C)c1ccc(CN(CC2CCCO2)C(=O)COc2ccc(Cl)cc2)cc1 (centres undefined)	.	?	0%	?	.	2%
Cc1ccc(CNC(=O)CSc2c(C(C)C)cnc3c2c(=O)n(C)c(=O)n3C)cc1	.	-9%[46.1 µM]	-6%	.	.	-1%
COc1cc(/C=C(/C#N)c2ccc(C)cc2)ccc1Oc1ccc([N+](=O)[O-])cn1	-8%	4%	.	-9%	10µM*	3%
COc1cc(NC(=O)NCc2ccco2)ccc1-c1ccc(NC(=O)NCc2ccco2)cc1OC	15%	?	-27%	?	11µM*	.
C/C(=N\NC1=NCCN1)c1ccc(N)c([N+](=O)[O-])c1	0%	?	10%	?	?	6%
CCCc1ccc(OCc2ccc(C(=O)Nc3ccccc3C(=O)OC)o2)cc1	.	?	39%	28%[46.1 µM]	.	2%
O=C1c2cccc3c([N+](=O)[O-])ccc(c23)C(=O)N1O	.	.	?	.	0%	0%
COc1ccc(Cn2c(SCc3cc(C)ccc3C)nc3cc(OC)c(OC)cc3c2=N)cc1	6%[3.69 µM]	6.5µM*	?	4.6µM*	2.8µM*	0%

Screening data deposited in PubChem BioAssay by National Center for Advancing Translational Sciences (NCATS).
